Tau fluor counter: counter-screen for tau fibril formation inhibitors. AID 1463. Potency, µM (titrated, usually from 57.7 µM), without a hit: at the top dose activity change, negative = decrease. 0.93% of 280,000 active. tau K18 P301L Alexa594 fluorescence, heparin fibrillization; further: potency means the concentration at half of the fitted maximal effect; nearly all actives have a fitted effect of over 55% in size
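Human tau K18 P301L (15 uM unlabeled, 0.24 uM Alexa 594-labeled) in 100 mM sodium acetate pH 7 with 20 uM heparin, 6 hr at 37 C. ThT 30 uM added, 1 hr ambient; Alexa 594 FP and total fluorescence read at 555/632 nm.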
FBPA coupling cs: inhibits coupling enzyme system, counter-screen for aldolase hits | coupling enzyme system counterscreen, AmpLite Red fluorescence | activity change, negative = inhibition, % at 58.2 µM, hits read low | 0.67% of 290,000 active | AID 2472; in the data active means activity change below about -30%
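First, compound is pin-transferred into glyceraldehyde-3-phosphate coupling-enzyme reagent at 57.5 uM final and held 10 min at RT. Next, substrate, coupling system and AmpLite Red are added. After 20 min RT, fluorescence (525/598 nm) is read.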
Tau FP inhib: tau fibrillization inhibition (FP). P10636. K18 P301L tau heparin fibrillization, Alexa594 FP, 6 h. Potency, µM (top dose mostly 57.7 µM), for inactives: top-dose activity, negative = inhibition, usual class: inhibitors. 0.39% of 280,000 active. AID 1468; further: potency means the concentration at half of the fitted maximal effect; nearly all actives have a fitted effect of over 55% in size
Target sequence (P10636 561-689 P618L limits assumed): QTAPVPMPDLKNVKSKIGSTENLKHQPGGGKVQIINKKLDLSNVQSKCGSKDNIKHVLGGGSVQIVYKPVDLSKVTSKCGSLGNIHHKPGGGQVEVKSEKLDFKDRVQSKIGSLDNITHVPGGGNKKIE
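Human K18 P301L fragment (15 uM unlabeled plus 0.24 uM Alexa 594-labeled) in 100 mM sodium acetate pH 7 with compound, aggregation induced by 20 uM heparin for 6 hr at 37 C. ThT (30 uM) added for 1 hr, then Alexa 594 FP read.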
Tau fibril ThT: blocks human tau fibril formation measured by thioflavin T; 2.1% of 270,000 active; recombinant tau K18 P301L (four-repeat tau fragment), heparin-induced fibrillization, ThT fluorescence; Potency, µM (doses to about 57.4 µM), without a hit: at the highest dose activity, negative = inhibition, most hits filed as inhibitors; AID 1460; further: potency means the concentration at half of the fitted maximal effect; nearly all actives have a fitted effect of over 55% in size
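Heparin-induced fibrillization of the P301L-mutant K18 repeat-domain fragment of human tau was followed by ThT binding in quantitative high-throughput format.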
Sfp inh: inhibitors of Bacillus subtilis Sfp phosphopantetheinyl transferase | Q9F4F7 | Biochemical Sfp PPTase activity, qHTS | Potency, µM, without a hit: largest response in the series, negative = inhibition, most hits filed as inhibitors | 3.5% of 310,000 active;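 further: the enzyme is Sfp with the accession as filed and its product quenches rhodamine fluorescence; potency means the concentration at half of the fitted maximal effect; 0% = enzyme reaction without inhibitor and -100% = no enzyme wells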
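Fluorescence-quenching assay: 15 nM Sfp-PPTase preincubated 15 min at room temperature with compound, then 5 uM rhodamine-CoA and 12.5 uM BHQ-2-labelled YbbR peptide added. Fluorescence (ex 525/em 598 nm) read at start and after 30 min; difference gives rate.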
* = called active by the depositor; ? = inconclusive; nt = no result shown; [ ] = remark or other dose. An excerpt weighted towards active compounds, which were near 5.2% of everything screened. Unless noted, the call rests on the fitted dose curve; in most records, active means well fitted curve in the direction sought with a large enough effect; inconclusive means small, poorly fitted or top-dose-only effect, or another doubt; inactive means no such curve, though single readings can be large; an effect the other way counts as inactive or inconclusive. Unless noted, on the % scale 0 is the no-effect control and ±100 the full control effect.

SMILES | Tau fluor counter | FBPA coupling cs | Tau FP inhib | Tau fibril ThT | Sfp inh
COc1ccc2c(c1)OC1(O)COc3cc(OC)c(OC)cc3C1=C2 (stereo not drawn) | ? | -5 | ? | 5.6µM* | -4%
O=C(COCc1cc(-c2cccs2)on1)N1CCN(c2ccccc2)CC1 | -21% | nt | -5% | ? | nt
CCN(CC)c1ccc(C(=S)NCc2ccccc2)cc1 | ? | -5 | 12% | ? | 10µM*
Clc1nc(Cl)nc(-c2cn(-c3ccccc3)c3ccccc23)n1 | -19% | 5 | -2% | -7% | 56µM*
CC(C)c1ccc(NC(=O)Cn2cc(S(=O)(=O)Cc3ccccc3Cl)c3ccccc32)cc1 | ? | nt | ? | 4% | nt
CN1C(=S)N(c2cccnc2)C(=O)/C1=C\c1ccc(C(C)(C)C)cc1 | -1% | -1 | 8% | ? | ?
CCOC(=O)C(NC(=O)CC)(N1CCc2ccccc2C1)C(F)(F)F (stereo not drawn) | -16% | 3 | ? | 22µM* | 8%
CCOC(=O)c1ccc(CN(Cc2ccc(F)cc2)S(=O)(=O)c2cc(C(=O)Nc3cccc(C(F)(F)F)c3)ccc2F)cc1 | 0% | nt | 14µM* | 7% | nt
Cc1ccc2nc(-c3ccc(NC(=S)NC4CC(C)(C)NC(C)(C)C4)cc3)sc2c1 | 7.9µM*[quencher] | -1 | 11µM* | ? | 45µM*
COc1ccc(NC(=O)C2CCN(C3=NS(=O)(=O)C(c4ccc(C)c(C)c4)=C3C)CC2)c(OC)c1 | -24% | nt | 10% | ? | nt
COc1ccc2c(c1)Cc1sc(NC(=O)c3cccc(Cl)c3)nc1-2 | -22% | nt | -10% | ? | nt
CCOC(=O)CSc1nc(C)cc(C)c1C#N | -4% | 2 | 3% | -14% | 56µM*
Cc1nc(-c2ccc(C)c(S(=O)(=O)N3CCC(C(=O)NCc4ccc(F)cc4)CC3)c2)no1 | -10% | nt | -9% | 2% | nt
CC1CCN(S(=O)(=O)c2ccc3c(ccc(=O)n3CC(=O)NCc3ccc(Cl)cc3)c2)CC1 | ? | nt | -3% | -5% | nt
CN(Cc1cnccn1)C(=O)C1CCC(=O)N(CCc2ccccc2)C1 (stereo not drawn) | nt | -1 | nt | nt | 10%
COc1cccc(C2=Nn3c(nnc3-c3ccccc3C)SC2)c1 | nt | -32* | nt | nt | 63µM*
CCOC(=O)COc1ccc2c(C)c(CCN(CC)CC)c(=O)oc2c1Cl | nt | -1 | nt | nt | 5%
Cc1cc2nc(-c3ccc(OCc4ccc(F)cc4)cc3)cc(C(F)(F)F)n2n1 | -11% | nt | -3% | -16% | nt
Cc1cccc(NC(=O)CSc2nc3n[nH]c(C)c3c(=N)n2-c2cccc(Cl)c2)c1 | ? | nt | ? | -8% | nt
C(=N/Nc1nccs1)/c1cccnc1 | -18% | 0 | 4% | ? | 50µM*
N#CC(C#N)=C1C=CC=CN1/C(=C\c1ccco1)C(=O)c1ccccc1 | ? | -1 | 20µM* | 14µM* | 16µM*
O=S(=O)(NCc1ccccc1)c1ccc2[nH]c3c(c2c1)CCCCC3 | ? | nt | -11% | 11% | nt
NC(=O)CC(NC(=O)Cc1ccc(Br)cc1)c1ccc(NCCc2ccc(Cl)cc2)c([N+](=O)[O-])c1 (stereo not drawn) | ? | 0 | ? | ? | ?
Nc1nc(CSc2nc3ccccc3[nH]2)cs1 | -16% | -7 | -8% | ? | 45µM*
COc1ccc(C(=O)/C=C/c2ccc(N3CCCCC3)c([N+](=O)[O-])c2)cc1 | ? | -2 | 12% | 7.9µM* | 15%
SMILES | Tau fluor counter | FBPA coupling cs | Tau FP inhib | Tau fibril ThT | Sfp inh
CCc1cnc2c(c1SCc1c(F)cccc1Cl)c(=O)n(C)c(=O)n2C | -6% | nt | -7% | -9% | nt
COc1ccc(NC(=O)c2c(NCc3ccc(OC)c(OC)c3OC)sc3c2CCC3)c(OC)c1 | ? | nt | -3% | 14µM* | nt
COCCNC(=S)NNc1ccc(Cl)c(C(=O)O)c1 | -14% | -2 | ? | ? | 4µM*
Cc1[nH]c(=S)c(C#N)c(-c2ccco2)c1C(=O)N(C)C | -3% | -6 | -4% | -16% | 10µM*
Nc1ccc(S(=O)(=O)NCc2ccccc2)cc1 | nt | nt | nt | nt | 12%
CN(CC#CC1(O)c2ccccc2-c2ccccc21)Cc1ccccc1 | 2% | 5 | -3% | 5% | 45µM*
Cc1[nH]c2ccccc2c1/C=N/NC(=O)CCC(=O)NCc1ccccc1 | ? | -21 | 9% | ? | 2%
CN(Cc1ccco1)c1cc(-c2ccoc2)ncn1 | nt | -11 | nt | nt | 32µM*
C=CCNC(=O)c1sc(=S)n(-c2ccc(C(=O)OCC)cc2)c1N | -14% | -8 | -9% | -14% | 20µM*
C=CCSC1=C(C#N)C(c2ccc(OCC)cc2)CC(=O)N1 (stereo not drawn) | -5% | 0 | 5% | -11% | 79µM*
Cc1cccc(N(C)C(=O)c2cc3c(=O)oc4ccc(C)cc4c3s2)c1 | -2% | nt | 1% | 0% | nt
Cc1nnc(SCc2cc(=O)[nH]c(=S)[nH]2)s1 | 0% | -5 | -13% | -3% | 20µM*
Cc1ccc(C(=O)O)cc1-c1ccc(/C=C2/NC(=O)N(c3ccccc3)C2=O)o1 | -27% | -18 | -14% | 28µM* | 22µM*
Cc1ccc2cccc(NC(=O)c3cccc4c(Cl)cccc34)c2n1 | -13% | nt | -11% | -11% | nt
O=C(N/C(=C/c1ccco1)C(=O)N1CCc2ccccc21)c1ccco1 | -16% | -5 | ? | ? | 40µM*
O=C(NNc1nc2cc3c(cc2s1)OCO3)c1ccc(F)cc1 | -14% | 1 | -3% | -3% | 28µM*
COc1cc2[nH]c(C(=O)NN)c(N)c2cc1OC | 22µM*[quencher] | -8 | ? | 16µM* | 10%
O=C(NNC(=S)Nc1ccccc1)Nc1ccccc1 | -7% | 2 | -9% | -12% | 7.1µM*
Cc1n[nH]c(C)c1N=Nc1ccc(Br)cc1 | -30% | 1 | -13% | 11µM* | -4%
Cc1cccc(C(=O)Oc2csc(=S)n2C(=O)c2cccc(C)c2)c1 | -24% | -1 | -15% | 13µM* | 45µM*
CCCCCC(=O)Nc1sc(C)c(C)c1C#N | -14% | 1 | -5% | -22% | 79µM*
CCN1C/C(=C/c2sccc2C)c2nc3ccccc3c(C(=O)O)c2C1 | -4% | 1 | 11% | ? | -5%
CCN(CC)CCN(C(=O)c1ccc2ccccc2c1)c1nc2cc3c(cc2s1)OCO3 | nt | -1 | nt | nt | 45µM*
Cc1c(NC(=S)NNC(=O)CCC(=O)O)c(=O)n(-c2ccccc2)n1C | -2% | -1 | -1% | -2% | 45µM*
COC(=O)c1cc(NC(=O)c2nccnc2C(=O)O)cc(C(=O)OC)c1 | -8% | 3 | 0% | -16% | 56µM*
CC(=O)Nc1cccc(-c2csc(NCc3ccccc3)n2)c1 | ? | -1 | 15% | ? | 40µM*
CCOC(=O)c1ccc(NCc2ccc(N(C)C)cc2)cc1 | -28% | -1 | 18% | ? | -22%
C/C(CCc1oc2ccc(Cl)cc2c1-c1ccc(C)o1)=N\O | ? | -4 | -15% | ? | 16µM*

High-throughput results: PubChem, National Center for Advancing Translational Sciences (NCATS)
